# Test results: PubChem BioAssay AID1159580 (chemical genetic matrix, 2015)
# The whole screen tested about 5,500 compounds, of which about 2,000 (36%) were called active. Roughly 18% stayed inconclusive and do not appear here. This is one part of the list. Values without a mark were called inactive. Rule as the data show it: active = normalized growth mostly below about 0.91 (no sharp cut-off); inconclusive = no clear call, values can overlap the other calls; inactive = mostly above about 0.92.
# Experiment: chemical genetic growth profiling, strain panel (AID 1159580);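 also: tested at 20 µM; growth read once vehicle control cultures reached saturation at 30 °C; 1 = growth at the plate median or of vehicle wells; lower values mean less growth of the strain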
# Conditions: growth OD
smiles,measurement,setting,value
C=CC(C)(O)CC/C=C(\C)CCC=C(C)C (stereo not drawn),normalized growth,"S. cerevisiae deletion strains, locus YKL009W, strain mrt4, active compounds read low",0.952
same,normalized growth,"S. cerevisiae deletion strains, locus YKL068W, active compounds read low",0.994
same,normalized growth,"S. cerevisiae deletion strains, locus YKL085W, strain MDH1 (second series), active compounds read low",0.996
same,normalized growth,"S. cerevisiae deletion strains, locus YKL085W, strain MDH1, active compounds read low",0.996
same,normalized growth,"S. cerevisiae deletion strains, locus YKL160W, strain elf1, active compounds read low",0.903
same,normalized growth,"S. cerevisiae deletion strains, locus YKL190W, strain CNB1, active compounds read low",0.97
same,normalized growth,"S. cerevisiae deletion strains, locus YKR001C, strain vps1, active compounds read low",1
same,normalized growth,"S. cerevisiae deletion strains, locus YKR026C, strain gcn3, active compounds read low",0.951
same,normalized growth,"S. cerevisiae deletion strains, locus YKR091W, strain srl3, active compounds read low",0.97
same,normalized growth,"S. cerevisiae deletion strains, locus YLL001W, strain dnm1, active compounds read low",0.978
same,normalized growth,"S. cerevisiae deletion strains, locus YLL026W, active compounds read low",0.972
same,normalized growth,"S. cerevisiae deletion strains, locus YLL041C, strain sdh2, active compounds read low",0.973
same,normalized growth,"S. cerevisiae deletion strains, locus YLR027C, strain aat2, active compounds read low",0.967
same,normalized growth,"S. cerevisiae deletion strains, locus YLR039C, strain RIC1, active compounds read low",0.882
same,normalized growth,"S. cerevisiae deletion strains, locus YLR058C, strain SHM2, active compounds read low",0.949
same,normalized growth,"S. cerevisiae deletion strains, locus YLR102C, strain apc9, active compounds read low",1
same,normalized growth,"S. cerevisiae deletion strains, locus YLR113W, strain HOG1, active compounds read low",0.868
same,normalized growth,"S. cerevisiae deletion strains, locus YLR221C, strain rsa3, active compounds read low",0.9 (active)
same,normalized growth,"S. cerevisiae deletion strains, locus YLR258W, strain gsy2, active compounds read low",0.966
same,normalized growth,"S. cerevisiae deletion strains, locus YLR262C, strain YPT6 (second series), active compounds read low",0.842 (active)
same,normalized growth,"S. cerevisiae deletion strains, locus YLR262C, strain YPT6, active compounds read low",0.926
same,normalized growth,"S. cerevisiae deletion strains, locus YLR268W, strain sec22, active compounds read low",1
same,normalized growth,"S. cerevisiae deletion strains, locus YLR320W, strain mms22, active compounds read low",0.846 (active)
same,normalized growth,"S. cerevisiae deletion strains, locus YLR330W, strain CHS5, active compounds read low",0.925
same,normalized growth,"S. cerevisiae deletion strains, locus YLR342W, strain FKS1 (second series), active compounds read low",0.878
same,normalized growth,"S. cerevisiae deletion strains, locus YLR342W, strain FKS1, active compounds read low",0.974
same,normalized growth,"S. cerevisiae deletion strains, locus YLR357W, strain rsc2, active compounds read low",0.81 (active)
same,normalized growth,"S. cerevisiae deletion strains, locus YLR370C, strain arc18, active compounds read low",0.921
same,normalized growth,"S. cerevisiae deletion strains, locus YLR371W, strain rom2, active compounds read low",0.962
same,normalized growth,"S. cerevisiae deletion strains, locus YLR384C, strain iki3, active compounds read low",0.98
same,normalized growth,"S. cerevisiae deletion strains, locus YLR418C, strain cdc73, active compounds read low",0.911
same,normalized growth,"S. cerevisiae deletion strains, locus YML016C, strain PPZ1, active compounds read low",0.996
same,normalized growth,"S. cerevisiae deletion strains, locus YML032C, strain rad52, active compounds read low",0.926
same,normalized growth,"S. cerevisiae deletion strains, locus YML120C, strain ndi1, active compounds read low",0.919
same,normalized growth,"S. cerevisiae deletion strains, locus YML124C, strain tub3, active compounds read low",1.01
same,normalized growth,"S. cerevisiae deletion strains, locus YMR058W, strain fet3, active compounds read low",0.95
same,normalized growth,"S. cerevisiae deletion strains, locus YMR078C, strain ctf18, active compounds read low",1.01
same,normalized growth,"S. cerevisiae deletion strains, locus YMR125W, strain sto1, active compounds read low",0.828 (active)
same,normalized growth,"S. cerevisiae deletion strains, locus YMR129W, active compounds read low",0.967
same,normalized growth,"S. cerevisiae deletion strains, locus YMR205C, strain PFK2, active compounds read low",0.911
same,normalized growth,"S. cerevisiae deletion strains, locus YMR223W, strain ubp8, active compounds read low",0.957
same,normalized growth,"S. cerevisiae deletion strains, locus YMR231W, strain pep5, active compounds read low",0.999
same,normalized growth,"S. cerevisiae deletion strains, locus YMR307W, strain GAS1, active compounds read low",0.621
same,normalized growth,"S. cerevisiae deletion strains, locus YNL067W, strain RPL9B, active compounds read low",0.943
same,normalized growth,"S. cerevisiae deletion strains, locus YNL071W, strain lat1, active compounds read low",0.85 (active)
same,normalized growth,"S. cerevisiae deletion strains, locus YNL153C, strain GIM3, active compounds read low",0.921
same,normalized growth,"S. cerevisiae deletion strains, locus YNL183C, strain NPR1, active compounds read low",0.948
same,normalized growth,"S. cerevisiae deletion strains, locus YNL209W, strain ssb2, active compounds read low",0.977
same,normalized growth,"S. cerevisiae deletion strains, locus YNL233W, strain BNI4, active compounds read low",0.788 (active)
same,normalized growth,"S. cerevisiae deletion strains, locus YNL248C, strain rpa49, active compounds read low",0.883 (active)
same,normalized growth,"S. cerevisiae deletion strains, locus YNL250W, strain rad50, active compounds read low",0.994
same,normalized growth,"S. cerevisiae deletion strains, locus YNL271C, strain bni1, active compounds read low",1
same,normalized growth,"S. cerevisiae deletion strains, locus YNL298W, strain CLA4, active compounds read low",0.951
same,normalized growth,"S. cerevisiae deletion strains, locus YNL307C, strain MCK1, active compounds read low",1
same,normalized growth,"S. cerevisiae deletion strains, locus YNL322C, strain KRE1 (second series), active compounds read low",0.993
same,normalized growth,"S. cerevisiae deletion strains, locus YNR049C, strain mso1, active compounds read low",0.966
same,normalized growth,"S. cerevisiae deletion strains, locus YNR052C, strain pop2, active compounds read low",0.933
same,normalized growth,"S. cerevisiae deletion strains, locus YOL006C, strain TOP1, active compounds read low",0.816
same,normalized growth,"S. cerevisiae deletion strains, locus YOL012C, strain htz1",0.833
same,normalized growth,"S. cerevisiae deletion strains, locus YOL147C, strain pex11, active compounds read low",0.987
same,normalized growth,"S. cerevisiae deletion strains, locus YOR001W, strain rrp6, active compounds read low",0.887 (active)
same,normalized growth,"S. cerevisiae deletion strains, locus YOR061W, strain CKA2, active compounds read low",0.977
same,normalized growth,"S. cerevisiae deletion strains, locus YOR069W, strain VPS5, active compounds read low",0.984
same,normalized growth,"S. cerevisiae deletion strains, locus YOR070C, strain gyp1, active compounds read low",0.981
same,normalized growth,"S. cerevisiae deletion strains, locus YOR080W, strain dia2, active compounds read low",0.972
same,normalized growth,"S. cerevisiae deletion strains, locus YOR083W, strain WHI5, active compounds read low",0.882 (active)
same,normalized growth,"S. cerevisiae deletion strains, locus YOR106W, strain vam3, active compounds read low",0.881
same,normalized growth,"S. cerevisiae deletion strains, locus YOR136W, strain idh2, active compounds read low",1.01
same,normalized growth,"S. cerevisiae deletion strains, locus YOR144C, strain elg1, active compounds read low",0.999
same,normalized growth,"S. cerevisiae deletion strains, locus YOR184W, strain ser1, active compounds read low",0.941
same,normalized growth,"S. cerevisiae deletion strains, locus YOR231W, strain MKK1, active compounds read low",0.873
same,normalized growth,"S. cerevisiae deletion strains, locus YOR265W, strain rbl2, active compounds read low",0.983
same,normalized growth,"S. cerevisiae deletion strains, locus YOR270C, strain vph1, active compounds read low",0.757 (active)
same,normalized growth,"S. cerevisiae deletion strains, locus YOR290C, strain snf2, active compounds read low",0.875
same,normalized growth,"S. cerevisiae deletion strains, locus YOR316C, strain cot1, active compounds read low",0.997
same,normalized growth,"S. cerevisiae deletion strains, locus YPL051W, strain arl3, active compounds read low",0.907 (active)
same,normalized growth,"S. cerevisiae deletion strains, locus YPL055C, strain LGE1, active compounds read low",0.88
same,normalized growth,"S. cerevisiae deletion strains, locus YPL078C, strain atp4, active compounds read low",0.863 (active)
same,normalized growth,"S. cerevisiae deletion strains, locus YPL106C, strain sse1, active compounds read low",0.793 (active)
same,normalized growth,"S. cerevisiae deletion strains, locus YPL240C, strain hsp82, active compounds read low",0.96
same,normalized growth,"S. cerevisiae deletion strains, locus YPL241C, strain CIN2, active compounds read low",1
same,normalized growth,"S. cerevisiae deletion strains, locus YPL256C, strain CLN2, active compounds read low",0.838
same,normalized growth,"S. cerevisiae deletion strains, locus YPR119W, strain clb2, active compounds read low",1.02
same,normalized growth,"S. cerevisiae deletion strains, locus YPR141C, strain kar3, active compounds read low",1
same,normalized growth,"S. cerevisiae deletion strains, locus YPR163C, strain tif3, active compounds read low",1.02
same,normalized growth,"S. cerevisiae deletion strains, locus YPR167C, strain met16, active compounds read low",0.988
same,normalized growth,"S. cerevisiae deletion strains, strain wtn01, active compounds read low",0.99
same,normalized growth,"S. cerevisiae strains, strain wild type, active compounds read low",0.924
